About 2,100 (0.62%) of roughly 340,000 compounds were called active.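 Rule for the calls: active = first-screen hits whose inhibition reached a set limit at any dose in the follow-up dose series; inconclusive = inhibition above the set first-screen limit but never retested; inactive = the rest.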 These entries were drawn from the full list. Potency and affinity values are given separately.
molecular target: Rac GTPase-activating protein 1 (Homo sapiens) (UniProt Q9H0H5); assay: MgcRacGAP GTPase-activating activity inhibitors, confirmation, biochemical, ADP Hunter fluorescence, primary and confirmatory (AID 624330); details: MgcRacGAP-stimulated Rac1 GTP hydrolysis, at 30 µM, hits give high values, GST-tagged Rac1 F28L mutant substrate;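 note: fluorescence reports GDP produced by GAP-driven GTP hydrolysis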
Sequence (Q9H0H5 whole entry, looked up): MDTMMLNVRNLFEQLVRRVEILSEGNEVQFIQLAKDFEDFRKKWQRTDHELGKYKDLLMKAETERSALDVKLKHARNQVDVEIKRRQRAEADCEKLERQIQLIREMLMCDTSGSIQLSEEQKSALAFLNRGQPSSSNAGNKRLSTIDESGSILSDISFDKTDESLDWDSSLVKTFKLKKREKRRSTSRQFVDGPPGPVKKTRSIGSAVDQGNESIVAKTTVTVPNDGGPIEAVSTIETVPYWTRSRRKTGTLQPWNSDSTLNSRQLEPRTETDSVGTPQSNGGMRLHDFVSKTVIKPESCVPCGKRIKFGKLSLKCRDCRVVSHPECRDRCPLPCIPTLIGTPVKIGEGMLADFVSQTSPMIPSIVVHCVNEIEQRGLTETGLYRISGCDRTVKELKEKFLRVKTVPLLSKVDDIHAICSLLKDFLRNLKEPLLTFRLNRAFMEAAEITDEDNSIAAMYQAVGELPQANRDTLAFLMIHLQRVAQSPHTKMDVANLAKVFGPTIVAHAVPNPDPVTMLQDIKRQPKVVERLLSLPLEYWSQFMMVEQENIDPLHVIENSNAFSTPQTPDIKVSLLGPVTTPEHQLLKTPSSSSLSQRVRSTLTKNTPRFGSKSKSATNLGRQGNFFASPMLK

inhibition, inactive:
CCN(CC)CCNC(=O)NC(=O)c1ccc(Cl)cc1 -9.05%
O=C(NCc1ccccc1F)C(=O)NCC1OCCCN1S(=O)(=O)c1cccs1 (stereo unspecified) -0.33%
COc1ccc(NC(=O)COc2nsnc2N2CCCCC2)cc1 17.2%
Cc1ccc(N(Cc2ccc(C(=O)NCC3CCCO3)cc2)S(C)(=O)=O)cc1C (stereo unspecified) -2.07%
CC(=O)NC1C(Oc2ccc(C=O)cc2)OC(COC(C)=O)C(OC(C)=O)C1OC(C)=O (stereo unspecified) 0.46%
COc1ccc(O[C@@H]2O[C@H](COC(C)=O)[C@@H](OC(C)=O)[C@H](OC(C)=O)[C@H]2NC(C)=O)cc1 5.33%
O=C(NCc1ccc(F)cc1F)Nc1cnccc1C(F)(F)F 0.3%
CC1(c2nnc(-c3ccccc3)o2)CC(c2c(Cl)cccc2Cl)=NO1 (stereo unspecified) 7.59%
Cc1ccc(/C=N/N2CCN(c3ccccc3)CC2)cc1 14.1%
C(=N\N1CCN(c2ccccn2)CC1)/c1ccccn1 13.7%
C(=N\N1CCN(c2ccccc2)CC1)/c1ccccc1 9.75%
Cc1ccc(/C=N/N2CCN(c3ccccn3)CC2)cc1 6.1%
COc1ccc(CCNC(=O)C2CCN(S(=O)(=O)c3ccc(OC)c(OC)c3)CC2)cc1OC 1.02%
CCCOc1ccc(C2C(C(=O)c3ccc(C)o3)=C(O)C(=O)N2Cc2ccco2)cc1 (stereo unspecified) 9.74%
O=[N+]([O-])c1ccc(NN=C(C2CC2)C2CC2)c([N+](=O)[O-])c1 9.77%
COC(=O)c1sc2nc(-c3ccccc3)nc(N3CCN(C)CC3)c2c1C 6.27%
COc1ccccc1N1C(=O)CC(Sc2ccccc2N)C1=O (stereo unspecified) 2.06%
COc1ccc(C(=O)Nc2c(O)ccc3ccccc23)cc1OC 9.73%
COc1cc2ccc(=O)oc2cc1O 16.3%
COc1cc2ccc(C(C)=O)c(O)c2cc1OC 8.81%
COc1ccc(Cc2c3cc(OC)c(OC)cc3cc[n+]2C)cc1OC -5.7%
O=C(CN(Cc1ccc(Cl)cc1)C(=O)CN1C(=O)COc2ccccc21)NC1CCCC1 8.29%
O=C(Nc1cccc(F)c1)Nc1ccc(Cl)cn1 0.09%
CC(=C/c1ccccc1)/C=N/N1CCN(Cc2ccc(C)cc2)CC1 7.95%
CCOC(=O)[C@H](O)[C@@H](O)c1cccc([C@H](O)[C@@H](O)C(=O)OCC)c1 11.8%
CN(Cc1ccccc1)C(=O)c1cc(-c2ccc(Br)cc2)on1 7.89%
Cc1ccc(CSc2nnc(NC(=O)Cn3cnc4ccccc4c3=O)s2)cc1 -8.67%
CCOC(=O)c1c(-c2ccccc2)csc1NC(=O)CCN1CCOCC1 18.3%
CCOC(=O)c1c(-c2ccc(-c3ccccc3)cc2)csc1NC(=O)CCN1CCOCC1 -2.88%
COC(=O)Cn1c(=NC(=O)C2COc3ccccc3O2)sc2cc(S(N)(=O)=O)ccc21 (stereo unspecified) 3.94%
COC(=O)c1cc(-c2ccc(Cl)cc2)n(-c2ccc(S(N)(=O)=O)cc2)n1 5.18%
O=S(=O)(N/N=C/c1ccc2c(c1)OCCO2)c1ccccc1 9.57%
COC(=O)c1cc(S(=O)(=O)NCc2ccccc2)c[nH]1 11.6%
COc1cc(O)cc2cc3c(c(O)c12)C(=O)CC(C)(O)O3 (stereo unspecified) -0.09%
CCOc1ccc(S(=O)(=O)n2c([N+](=O)[O-])cnc2C)c(C)c1C 6.34%
Cc1[nH]c(=S)c(C#N)c(C)c1CC(=O)c1ccc(Br)cc1 8.21%
O=C(CN1C(=O)c2ccccc2S1(=O)=O)c1ccccc1 8.2%
O=C(CN1C(=O)c2ccccc2S1(=O)=O)c1ccc(F)c(F)c1 -3.06%
COCCN(C(=O)CSc1nnc(C)n1-c1ccccc1)c1c(N)n(Cc2ccccc2)c(=O)[nH]c1=O 9.16%
Cc1cc(OCC(=O)NCc2ccccn2)c2c(C)cc(=O)oc2c1 2.23%
CN(C)CCCO/N=C(\c1ccccc1)c1ccncc1 24.4%
CN(C)C/C=C(/c1ccc(Br)cc1)c1cccnc1 3.6%
CC(C)c1ccc(NC(=O)NCc2ccccn2)cc1 8.07%
C[C@H](CO)N1C[C@H](C)[C@@H](CN(C)C(=O)Nc2ccc(C(F)(F)F)cc2)Oc2ccc(NC(=O)CCC(F)(F)F)cc2C1=O 5.69%
COCC(C)OC(=O)C(C#N)c1nc2ccccc2nc1N1CCN(Cc2ccccc2)CC1 (stereo unspecified) 6.54%
Cc1cc(C)n(CCC(=O)N/N=C/c2ccc(O)cc2O)n1 -27.4%
O=C(Cn1cc(C(F)(F)F)ccc1=O)N/N=C/c1ccc(F)cc1 -1.82%
O=C(CCn1cnc(-c2ccccc2)c1-c1ccccc1)N/N=C/c1ccc(O)cc1 27.5%
COc1ccc(/C=N/NC(=O)CCn2nc(C)cc2C)cc1 -2.7%
COc1ccc(/C=N/NC(=O)CCn2nc(C)cc2C)cc1O 26.5%
Cc1cc(C)n(CCC(=O)N/N=C/c2ccccc2O)n1 3.84%
O=C(Cn1cc(C(F)(F)F)ccc1=O)N/N=C/c1ccc(Cl)cc1 11.1%
O=C(CCn1cnc2ccccc21)N/N=C/c1ccccc1O 0.87%
O=C(Nc1ccc(C(=O)N2CCCCC2)cc1)c1ccc([N+](=O)[O-])cc1 1.12%
Cc1ccccc1-c1cc(C(=O)O)nn1CC1CC(c2cccc([N+](=O)[O-])c2)=NO1 (stereo unspecified) 4.15%
COc1ccc(CCNC(=O)c2cc(C3CC3)nc3c2cnn3C(C)C)cc1 1.51%
O=C(Nn1cnnc1)c1ccc(OC(F)(F)C(F)C(F)(F)F)cc1 (stereo unspecified) 7.79%
CCCNC(=S)NNC(=O)c1cc(-c2cccnc2)nc2ccccc12 0.84%
CS(=O)(=O)c1cccc(C(=O)Nc2cccc(S(=O)(=O)N3CCCC3)c2)c1 3.17%
CC(=O)N1CCN(C(=O)c2ccc(NS(=O)(=O)c3ccc4c(c3)OCCO4)cc2)CC1 5.18%
O=C(CSc1ccc2ccccc2n1)N/N=C/c1ccccc1O 4.3%
COc1ccccc1/C=N/NC(=O)CSc1ccc2ccccc2n1 17.4%
O=C(CNC(=O)c1ccc(Cl)cc1Cl)NCc1ccccn1 -0.06%
CC1CCN(S(=O)(=O)c2ccc3ccccc3c2)CC1 1.45%
CC1CCN(S(=O)(=O)c2ccc3[nH]c(=O)[nH]c3c2)CC1 6.82%
Cc1ccc2c(c1)N(C(C)C(=O)NCc1ccc3c(c1)OCO3)C(=O)CO2 (stereo unspecified) 11.4%
Cc1ccc(C(=O)COC(=O)c2nc3nccc(C)n3n2)c(C)c1 5.3%
NC(=O)c1cc2ccncc2c2ccccc12 8.91%
CC1CC2(CCCCC2)Nc2ccc3ccccc3c21 (stereo unspecified) 12.5%
CC1NC(C)(C)Cc2c1ccc1ccccc21 (stereo unspecified) 2.36%
Cc1cccc(OCC(=O)NNC(=O)C2CCN(c3ncnc4sc(C)c(C)c34)CC2)c1 12.2%
COc1ccc(Nc2nc(OC)nc(OC)n2)cc1 14.1%
CNc1nc(Nc2ccc(C(C)=O)cc2)nc(OC(C(F)(F)F)C(F)(F)F)n1 8.39%
CCCC(C)NC(=O)CN1C(=O)c2cccc3cccc1c23 (stereo unspecified) 7.54%
CN(CCc1ccccn1)Cc1ccc(Cl)cc1 24%
CN(CCc1ccccn1)Cc1ccc(Cl)c(Cl)c1 27.1%
Cc1cccc(CN(C)CCc2ccccn2)c1 9.5%
COc1ccc(CN(C)Cc2ccccc2)c(OC)c1OC 4.85%
CCc1ccc(CN(C)CCc2ccccn2)cc1 13.2%
COc1ccc(CCN(C)Cc2ccc(OC)c(OCc3ccccc3)c2)cc1OC 18.3%
Cc1ccc(CN(C)CCc2ccccn2)cc1 13%
CN(CCc1ccccn1)Cc1ccc(Cl)cc1Cl 19.1%
CC(C)=CCCC(C)=CCN1C(=O)CN(C)C1=O 4.98%
CC(=O)c1cccc(NC(=O)C(C)OC(=O)CCC2CCCCC2)c1 (stereo unspecified) 1.73%
O=[N+]([O-])c1cccc(/C=N/n2cnnc2)c1O 4.49%
Cc1onc(-c2ccccc2Cl)c1C(=O)NCCCN1CCOCC1 12%
NS(=O)(=O)c1ccc(N/N=C/c2cn(-c3ccccc3)nc2-c2cccs2)cc1 2.12%
CCN(CCCCCCN)c1ccc2c(=O)[nH][nH]c(=O)c2c1 3.58%
Cc1ccc(-n2ncc3c(NNC(=O)c4ccco4)ncnc32)c(C)c1 7.64%
CCc1ccc(C2=NN(CCC(=O)NCC3CCCO3)C(=O)CC2)cc1 (stereo unspecified) 11.8%
CCNC(=S)N(CCc1c(C)[nH]c2ccc(OC)cc12)Cc1cccnc1 12.7%
O=C(NCc1ccccc1)c1ccc2c(=O)[nH]c3c(C(=O)NCC4CCCO4)sc(=S)n3c2c1 (stereo unspecified) 16.2%
O=C(NC1CCCCC1)c1sc(=S)n2c1[nH]c(=O)c1ccccc12 10.6%
Cc1ccccc1Cn1nc(C)c(NC(=O)c2cc(CC(C)C)on2)c1C 9.15%
COC(=O)c1c(NC(=O)c2ccco2)sc2c1CCC2 15.8%
COc1ccc(NC(=O)c2c(NC(=O)CNCc3ccco3)sc3c2CCC3)cc1 15.6%

— PubChem BioAssay AID624330 (Southern Research Specialized Biocontainment Screening …, 2012)
